BAZ2B inh: inhibitors of human BAZ2B bromodomain. Potency, µM (doses to about 114 µM), for the others: top-dose activity change, negative = inhibition, actives largely listed as inhibitors. Q9UIF8. AlphaScreen BAZ2B-H3K14Ac peptide displacement. AID 504333. 360,000 compounds, 4.4% hits; also: % is scaled to controls: 0 for no effect and ±100 for the full control effect; nearly all actives have a fitted effect of over 60% in size
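Multi-concentration screen (max 110 uM) measuring displacement of acetylated histone H3 peptide from BAZ2B by AlphaScreen, using 50 nM protein, 50 nM peptide and 10 ug/mL streptavidin donor plus Ni-chelate acceptor beads.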
JMJD2A Tudor: JMJD2A Tudor domain (human) inhibition; Potency, µM (top dose mostly 114 µM), for the others: top-dose activity change, negative = inhibition, most hits filed as inhibitors; AlphaScreen JMJD2A-Tudor / H3K4me3 peptide binding; O75164; AID 504339; 390,000 compounds, 4.4% hits; also: % is scaled to controls: 0 for no effect and ±100 for the full control effect; nearly all actives have a fitted effect of over 50% in size
HP1b binding inh: blocks HP1-beta chromodomain binding to methylated histone tails | P83916 | 390,000 compounds, 0.56% hits | Potency, µM (series often up to 114 µM), for inactives: at the highest dose activity change, negative = inhibition, hits mostly inhibitors | AlphaScreen HP1-beta / biotin-H3K9me3 peptide binding | AID 540317; also: nearly all actives have a fitted effect of over 70% in size
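HP1-beta protein (50 nM final) preincubated 30 min at room temperature with biotinylated H3(1-18)K9me3 peptide (50 nM) in PBS pH 7.4, 0.01% Tween-20, then compound added for 30 min. AlphaScreen streptavidin donor/nickel chelate acceptor beads (10 ug/mL final), 30 min dark, luminescence read.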
L3MBTL1 inh: blocks human L3MBTL1. Q9Y468. AID 485360. 230,000 compounds, 0.66% hits. AlphaScreen L3MBTL1–H3K9me1 peptide binding. Potency, µM (doses to about 57.1 µM), inactives show at the top dose activity, negative = inhibition, usual class: inhibitors; also: % is scaled to controls: 0 for no effect and ±100 for the full control effect; nearly all actives have a fitted effect of over 60% in size
Target sequence (Q9Y468 whole entry, looked up): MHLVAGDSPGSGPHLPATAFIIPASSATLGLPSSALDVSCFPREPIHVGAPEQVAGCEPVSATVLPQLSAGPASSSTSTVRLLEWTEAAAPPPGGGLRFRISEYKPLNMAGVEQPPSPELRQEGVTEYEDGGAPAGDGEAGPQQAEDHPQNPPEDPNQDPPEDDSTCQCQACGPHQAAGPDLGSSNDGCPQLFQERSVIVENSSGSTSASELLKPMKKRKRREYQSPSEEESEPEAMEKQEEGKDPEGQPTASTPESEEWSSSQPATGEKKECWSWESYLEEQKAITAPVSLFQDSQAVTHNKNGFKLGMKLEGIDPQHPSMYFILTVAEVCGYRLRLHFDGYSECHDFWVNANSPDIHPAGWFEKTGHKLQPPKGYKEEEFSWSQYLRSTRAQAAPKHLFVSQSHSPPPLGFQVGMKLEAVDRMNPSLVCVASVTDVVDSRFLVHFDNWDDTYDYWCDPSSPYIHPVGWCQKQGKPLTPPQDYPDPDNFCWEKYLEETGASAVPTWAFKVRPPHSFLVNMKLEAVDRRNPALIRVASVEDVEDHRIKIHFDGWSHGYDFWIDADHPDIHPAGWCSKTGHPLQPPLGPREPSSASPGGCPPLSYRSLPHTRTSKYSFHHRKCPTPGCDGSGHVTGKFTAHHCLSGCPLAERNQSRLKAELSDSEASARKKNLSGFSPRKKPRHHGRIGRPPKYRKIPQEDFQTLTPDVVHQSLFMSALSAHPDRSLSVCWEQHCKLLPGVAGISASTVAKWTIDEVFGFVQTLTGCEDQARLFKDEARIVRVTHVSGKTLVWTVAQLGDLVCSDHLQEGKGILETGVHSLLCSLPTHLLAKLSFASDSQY
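L3MBTL1 (50 nM) pre-complexed 30 min with biotinylated H3(1-15)K9me1 peptide (75 nM), then compounds added for 30 min at room temperature; AlphaScreen streptavidin donor/nickel chelate acceptor beads (10 ug/mL final) read after 30 min dark incubation.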
Sfp inh: inhibitors of Bacillus subtilis Sfp phosphopantetheinyl transferase. Potency, µM, inactives show largest response in the series, negative = inhibition, hits mostly inhibitors. Q9F4F7. Biochemical Sfp PPTase activity, qHTS. 310,000 compounds, 3.5% hits;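 also: the enzyme is Sfp with the accession as filed and its product quenches rhodamine fluorescence; 0% = enzyme reaction without inhibitor and -100% = no enzyme wells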
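With Hepes-Na pH 7.6 buffer containing 10 mM MgCl2, Sfp (15 nM) modified BHQ-2-YbbR (12.5 uM) using rhodamine-CoA (5 uM). Two reads 30 minutes apart at 525/598 nm yielded each well's rate.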
G9a block: blocks human histone lysine methyltransferase G9a; Q96KQ7; G9a H3K9 monomethylation, AlphaScreen, 2 h; Potency, µM (series often up to 102 µM), for inactives: at the highest dose activity, negative = inhibition, usual class: inhibitors; 350,000 compounds, 8.8% hits; also: % is scaled to controls: 0 for no effect and ±100 for the full control effect; nearly all actives have a fitted effect of over 75% in size
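AlphaScreen read-out: biotin-H3K9 peptide (500 nM) methylation by 20 nM enzyme with 20 uM SAM, 2 h at room temperature after 15 min compound preincubation; anti-monomethyl H3K9 antibody plus donor/acceptor beads, 10 min dark.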
* hit, by the source's call; [ ] = dose if it differs, or a comment. Rows were chosen to be rich in hits. Some 12% of all compounds tested hit in one or more screens of this group. Calls follow the shape of the dose curve; as a rule, active = well fitted curve in the direction sought with a large enough effect; inconclusive = small, poorly fitted or top-dose-only effect, or another doubt; inactive = no such curve, though single readings can be large; an effect the other way counts as inactive or inconclusive. Potency is read from the fitted curve at half-maximal effect.

`CCSCCNC(=O)c1cc(-n2cnnc2)ccc1Cl` gave BAZ2B inh 1%, JMJD2A Tudor -7%, HP1b binding inh 36%, L3MBTL1 inh -10%, Sfp inh -1% and G9a block 2.5µM*.
`COc1cccc(S(=O)(=O)NCc2ccc(C(=O)N3CCN(c4ccccc4)CC3)cc2)c1` gave BAZ2B inh -24%, JMJD2A Tudor -24%, HP1b binding inh 15%, Sfp inh 18% and G9a block 63µM*.
For CC(C)Cn1cc(NC(=O)N2CCN(c3ccc(F)cc3)CC2)c2ccccc2c1=O the results were BAZ2B inh 7%[57.1 µM], JMJD2A Tudor -11%, HP1b binding inh 19% and G9a block -10%[59 µM].
`COc1cccc(CNc2ccc3[nH]c(=O)[nH]c3c2)c1OCc1ccc(F)cc1` gave BAZ2B inh 45µM*, JMJD2A Tudor 40µM*, HP1b binding inh inconclusive, L3MBTL1 inh inconclusive, Sfp inh -9% and G9a block inconclusive.
`CCC1CCCCN1S(=O)(=O)c1ccc([N+](=O)[O-])cc1` (stereo not given) gave BAZ2B inh inconclusive, JMJD2A Tudor -36%, HP1b binding inh -1%, L3MBTL1 inh -4%, Sfp inh 0% and G9a block 71µM*.
Screening O=C(CSc1ncn[nH]1)c1ccccc1 returned BAZ2B inh inconclusive, JMJD2A Tudor 25µM*, HP1b binding inh -70%, L3MBTL1 inh -4%, Sfp inh 56µM* and G9a block 3.2µM*.
CC(C)CO/N=C1/[C@H]2O[C@@H]2[C@@H](O)[C@H]2[C@H]1CCn1c(=O)n(-c3ccccc3)c(=O)n12 was read as Sfp inh 21%.
For COc1cc(OC)c(N2CC(C(=O)Nc3cccc(C(=O)NC4CC4)c3)CC2=O)cc1Cl (stereo not given) the results were BAZ2B inh 7%, JMJD2A Tudor -10%, HP1b binding inh 21%, L3MBTL1 inh 5% and G9a block 2%[0.501 µM].
For O=C(O)CSc1nc2ccc(C(=O)c3ccccc3)cc2[nH]1 the results were BAZ2B inh 8%, JMJD2A Tudor -21%, HP1b binding inh 18%, L3MBTL1 inh 11% and Sfp inh 11%.
Screening CSc1nc2ccc(NC(=O)C3=NN(c4ccccc4)C(=O)CC3)cc2s1 returned BAZ2B inh -31%, JMJD2A Tudor inconclusive, HP1b binding inh -2%, L3MBTL1 inh inconclusive, Sfp inh -5% and G9a block 45µM*.
For O=C(OCC(=O)N1CCN(c2ccccc2)CC1)c1ccccc1NCCO the results were BAZ2B inh 3%, JMJD2A Tudor inconclusive, HP1b binding inh 19%, L3MBTL1 inh 9% and G9a block 6%[0.501 µM].
Screening COc1ccc(CNC(=O)CCS(=O)(=O)c2ccc(Br)cc2)cc1 returned BAZ2B inh 50µM*, JMJD2A Tudor inconclusive, HP1b binding inh inconclusive, Sfp inh 6% and G9a block 45µM*.
For Cc1ccc(S(=O)(=O)C(CNC(=O)COc2ccccc2)c2cccs2)cc1 (stereo not given) the results were BAZ2B inh inconclusive, JMJD2A Tudor 25µM*, HP1b binding inh 20µM* and G9a block 11µM*.
`CC(N1CCOC1=O)S(=O)(=O)c1ccccc1` (stereo not given) gave BAZ2B inh 50µM*, JMJD2A Tudor -11%, HP1b binding inh 58%, Sfp inh 63µM* and G9a block inconclusive.
For Cc1cccc(Nc2nc3ccccc3s2)c1C the results were BAZ2B inh 6%, JMJD2A Tudor -27%, HP1b binding inh 3%, L3MBTL1 inh -5%, Sfp inh -2% and G9a block 12%[59 µM].
`CCCNC(=O)CSc1c(CCC)cnc2c1c(=O)n(C)c(=O)n2C` gave BAZ2B inh 1%, JMJD2A Tudor -15%, HP1b binding inh 37% and G9a block -14%[59 µM].
For NC(=S)Cc1nc(-c2ccccc2)cs1 the results were BAZ2B inh inconclusive, JMJD2A Tudor -30%, HP1b binding inh inconclusive, L3MBTL1 inh -2%, Sfp inh 56µM* and G9a block inconclusive.
COc1ccc(-c2csc(NC(=O)C3=COCCO3)n2)c(OC)c1 was read as BAZ2B inh inconclusive, JMJD2A Tudor -21%, HP1b binding inh 12%, L3MBTL1 inh -5% and G9a block inconclusive.
`CC1CN(C(=O)CCC(=O)NCCCc2ccccc2)c2ccccc2O1` (stereo not given) gave BAZ2B inh 0%, JMJD2A Tudor -6%, HP1b binding inh 42%, L3MBTL1 inh 3%, Sfp inh 9% and G9a block 13%.
For Cc1cc(-c2ccco2)n(CC(=O)NCc2ccco2)n1 the results were BAZ2B inh 1%, JMJD2A Tudor -24%, HP1b binding inh 31%, Sfp inh -25% and G9a block 50µM*.
CCc1ccc2oc(=O)cc(CN3CCCCC3)c2c1 was read as BAZ2B inh 6%, JMJD2A Tudor -1%, HP1b binding inh 36%, Sfp inh 13% and G9a block -15%.
CCOc1ccccc1NC(=O)c1nc2nc(C)cc(C(F)F)n2n1 was read as BAZ2B inh 1%, JMJD2A Tudor -13%, HP1b binding inh 37% and G9a block -11%[59 µM].
Cc1ccc(S(=O)(=O)c2nc(-c3ccc(F)cc3)oc2N2CCN(c3ccccc3)CC2)cc1 was read as BAZ2B inh inconclusive, JMJD2A Tudor inconclusive, HP1b binding inh 19% and G9a block inconclusive.
`COc1ccc(-n2c(Cc3cccn3C)nnc2SCC(=O)Nc2ccccc2F)cc1` gave BAZ2B inh inconclusive, JMJD2A Tudor inconclusive, HP1b binding inh -25%, L3MBTL1 inh inconclusive, Sfp inh -8% and G9a block 50µM*.
Screening COc1ccc(CN2CCN(C)CC2)cc1OCc1ccccc1 returned BAZ2B inh -8%, JMJD2A Tudor -20%, HP1b binding inh 36%, Sfp inh -16% and G9a block inconclusive.
`Cc1ccc(-c2ccc(C(=O)O)[nH]2)cc1` gave BAZ2B inh 1%, JMJD2A Tudor -25%, HP1b binding inh 0%, L3MBTL1 inh -6%, Sfp inh -2% and G9a block -7%[59 µM].
`COc1cccc(NC(=O)CSc2nnc(Cc3cccs3)n2-c2ccc(C)cc2)c1` gave BAZ2B inh -4%, JMJD2A Tudor -24%, HP1b binding inh 3%, Sfp inh 13% and G9a block -37%[59 µM].
CCOC(=O)C1=C(C)N(c2ccc(OCC)cc2)C(=O)/C1=C\c1ccco1 was read as BAZ2B inh 8.9µM*, JMJD2A Tudor 22µM*, HP1b binding inh 45µM*, Sfp inh 50µM* and G9a block inconclusive.
Screening Cc1ccc(N2C(=N)/C(=C3/Nc4ccccc4S3)C(c3ccccc3)C2=O)cc1 (stereo not given) returned BAZ2B inh 11%, JMJD2A Tudor inconclusive, HP1b binding inh -3%, L3MBTL1 inh 0%, Sfp inh -9% and G9a block 35µM*.
